Assay in all cases: NCI-60 one-dose screen, 48 h (100 = growth as untreated, 0 = no growth, -100 = all killed)
The test system of test [1] is DU-145 prostate. Conditions: 10 µM unless noted.
For test [2], the system named is K-562 leukemia. Conditions: 10 µM unless noted.
The subject of test [3] is MALME-3M melanoma. As to conditions: 10 µM unless noted.
The test system of test [4] is MDA-MB-231 breast. Conditions: 10 µM unless noted.
Test [5] relates to RXF 393 renal. Conditions: 10 µM unless noted.
For test [6], the system named is SF-268 CNS. As to conditions: 10 µM unless noted.
The subject of test [7] is SF-295 CNS. Conditions: 10 µM unless noted.
Test [8] has as its system SF-539 CNS. As to conditions: 10 µM unless noted.
Test [9] relates to UACC-257 melanoma. Conditions: 10 µM unless noted.
Test [10] concerns M14 melanoma. Conditions: 10 µM unless noted.
In test [11] the test system is HCT-15 colon. Conditions: 10 µM unless noted.
The test system of test [12] is HT29 colon. Conditions: 10 µM unless noted.
The test system of test [13] is SNB-75 CNS. Conditions: 10 µM unless noted.
Test [14] has as its system SNB-19 CNS. Conditions: 10 µM unless noted.
Test [15] has as its system U251 CNS. As to conditions: 10 µM unless noted.
Test [16] has as its system PC-3 prostate. Conditions: 10 µM unless noted.
Test [17] concerns SK-MEL-5 melanoma. As to conditions: 10 µM unless noted.
The test system of test [18] is UACC-62 melanoma.
The subject of test [19] is LOX IMVI melanoma. As to conditions: 10 µM unless noted.
Test [20] has as its system SK-MEL-28 melanoma. As to conditions: 10 µM unless noted.

Where “and” joins values, the source holds several entries; their conditions need not be identical. Equal entries are not always repeated. Compounds without any hit were thinned out: in the full panel of roughly 83,000, 20% have a hit.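 Growth was measured after 48 h exposure to one concentration of compound in 96-well plates. Values under 10 count as active.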 Values without a mark were called inactive. Calls of active or inactive are those of the source.

Regarding `CC1CCC2(C(=O)O)CCC3(C)C(=CCC4C5(C)CCC(O)C(C)(C)C5CCC43C)C2C1C` (centres undefined), the growth in [1] is 44% and 75.8%; in [2] it was 14.4% and 62.6%; in test [3], 81.4% and 88.9%; in test [4], 28.1% and 71.6%; in test [5], 40.9% and 79.5%; in test [6], 28.9% and 75.7%. The growth is 28% and 89.7% in test [7]; 43.1% and 79% in test [8]; 39.8% and 90.1% in test [9]; 41.1% in test [10]; 32.4% and 66.2% in [11]; 48.3% and 111% in [12]. The growth in test [13] is 32.2% and 95.6%; in [14], 63.4% and 91.6%; in test [15] it was 42.9% and 77.6%; in [16] it was 65.1% and 79.8%; in test [17] it was 24.7% and 96.2%; in test [18] (10 µM), 88.6% and 81.2%. The growth in [18] (100 µM) is -65.9% (active) and -92.3% (active); in [19] it was 25.3% and 70.1%; in test [20], 35.9% and 78.7%.

Take `O=C1CSC2=NCCN12`: the growth in [1] is 111% and 107%; in test [2], 74.2% and 76.4%; in test [3] it was 91.7% and 120%; in test [4], 104% and 103%; in test [5], 81.5% and 98.4%; in test [6], 97.4% and 96.9%. Moreover, the growth in test [7] was 102% and 81%; in [8], 94.3% and 91.7%; in test [9], 71.9% and 103%; in test [10], 90.1% and 91.6%; in [11], 107% and 97.2%; in [12] it was 96.4% and 91.5%. The growth in test [13] was 87.5% and 83.3%; in test [14], 101% and 112%; in test [15] it was 88.7% and 91.1%; in test [16] it was 102% and 121%; in test [17], 88.9% and 86.1%; in test [18] (10 µM unless noted) it was 87.1%. Also, the growth in test [19] was 94% and 90.1%; in test [20], 78.5% and 85.8%.

Take `CN(C)CC1CCCCCC(CN(C)C)C1=O` (centres undefined): the growth in test [1] was 16.3%; in test [2] it was 0.401% (active); in [3], -29.8% (active); in test [4] it was 86.2%; in test [5], -5.99% (active); in [6], 97%. The growth is 76.8% in test [7]; 113% in test [8]; 53.1% in [9]; 77.4% in test [10]; 7.44% (active) in [11]; 31.8% in [12]. For the same compound, the growth in [13] is 98.4%; in test [14] it was 108%; in [15], 89%; in test [16], 86.7%; in [17], 104%; in [18] (10 µM unless noted), 91.9%. For the same compound, the growth in [19] is 81.3%; in test [20] it was 94.8%.

As for `N#CC(C#N)N=Nc1ccc(Cl)cc1`, the growth was 68.2% in test [1]; 10.2% in [2]; 15.6% in test [3]; 47.2% in test [4]; 61.4% in test [5]; 84.9% in test [6]. Further, the growth is 94.7% in test [7]; 53.1% in test [8]; 20.8% in [9]; 60.1% in [10]; 15.1% in [11]; 24.7% in [12]. The growth in test [13] was 72%; in test [14] it was 94.2%; in test [15] it was 88.7%; in test [16], 54.7%; in [17] it was 79.6%; in test [19], 53.5%. Besides, the growth in test [20] was 42.2%.

`O=C(Cc1ccccc1)c1ccc(O)c(Cl)c1`: the growth is 18.5% in test [1]; 21.4% in [2]; 50.2% in test [3]; 49.8% in test [4]; 41.7% in [5]; 41.7% in test [6]. Also, the growth in test [7] is 47.8%; in test [8] it was 32.9%; in [9], 66.7%; in test [10], 30.1%; in test [11] it was 13.9%; in [12], 30.2%. Moreover, the growth was 72.7% in test [13]; 74.8% in test [14]; 53.2% in test [16]; 27.5% in test [17]; 26.8% in [18] (10 µM unless noted); 15.2% in [19]. In addition, the growth in test [20] is 49.4%.

As for `CC(C)NCC(O)c1ccc(O)c(O)c1` (centres undefined), the growth is 110% and 119% and 103% in test [1]; 112% and 101% in test [2]; 101% and 88.7% and 141% in test [3]; 84% and 78.9% and 85.1% in test [4]; 103% and 105% in test [5]; 102% and 106% and 86.6% in test [6]. Also, the growth in [7] is 108% and 110% and 105%; in test [8], 95.9% and 87.7% and 85.6%; in test [9], 109% and 102%; in test [10] it was 98.1% and 96.8% and 113%; in [11] it was 104% and 106% and 99.5%; in [12] it was 100% and 111%. Also, the growth is 75.3% and 83.1% and 82.2% in [13]; 101% and 89.5% and 93.5% in test [14]; 98.6% and 118% and 99.2% in test [15]; 93.8% and 95.8% in test [16]; 94.6% and 90.3% and 120% in [17]; 101% and 109% and 98.5% in test [18] (10 µM unless noted). In addition, the growth in test [19] was 94.2% and 111% and 95.4%; in test [20], 107% and 116% and 101%.

The values are drawn from PubChem BioAssay (NCI).
